From ChEMBL document CHEMBL1157539, “Thousands of chemical starting points for antimalarial lead identification” (Nature, 2010)

test system: Plasmodium falciparum; assay: GSK_TCMDC: Inhibition of Plasmodium falciparum 3D7 in whole red blood cells, using parasite LDH activity as an index of growth. Test compounds present at 2uM; type: functional

Inhibition, 100%:
COc1ccc(-c2ccc(NC(=O)c3cccc(C#N)c3)cc2)cc1CN1CCCN(C)CC1.O=C(O)C(F)(F)F
CC(C)CCNCc1ccc(OCc2ccccc2COc2ccc(CNCCC(C)C)cc2I)c(I)c1.Cl
O=C(NC1CCN(Cc2ccccc2)CC1)c1ccc(-c2nc3cc(Cl)c(Cl)cc3[nH]2)c(F)c1
O=C(/C=C/c1ccc(Cl)c(Cl)c1)NCCCCCCN1CCN(C(=O)Nc2cc(Cl)nc(Cl)c2)CC1
O=C(/C=C/c1ccc(Cl)c(Cl)c1)NCCCCCCN1CCCN(C(=O)Nc2ccc(C(F)(F)F)cc2)CC1
O=C(Nc1ccc(F)c(Cl)c1)NC1CCN(c2ccnc3cc(Cl)ccc23)C1.O=C(O)C(F)(F)F (stereo unspecified)
COc1cc2nc(N3CCC(CNC(=O)c4cc5ccccc5s4)CC3)nc(N)c2cc1OC
Nc1cccc(CNCc2ccc(-c3ccc(-c4nc5cc(F)ccc5[nH]4)s3)cc2)c1.O=C(O)C(F)(F)F
Cl.NCc1ccc(-c2ccc3c(N)nccc3c2)cc1
O=C(O)C(F)(F)F.c1ccc(CCNCc2ccc(-c3ccc(CNC4CCN(Cc5ccccc5)CC4)cc3)nc2)cc1
CCCNCc1ccc(-c2ccc(CN(CCOC)C(=O)CCC(=O)c3ccc(OC)c(F)c3)cc2)nc1.O=C(O)C(F)(F)F
O=C(/C=C/c1ccc(Cl)c(Cl)c1)NCCCCCN1CCC(NC(=O)Nc2ccc(F)c(Cl)c2)CC1
COc1cccc(NC(=O)c2ccc(NCCCN3CC(C)CC(C)C3)c([N+](=O)[O-])c2)c1 (stereo unspecified)

Inhibition, 94%:
Cc1cc(C(F)(F)F)nn1-c1ccc(NC(=O)c2ccco2)cc1

Inhibition, 99%:
FC(F)(F)c1ccc2[nH]c(-c3cccc(-c4cccc(CNCCc5ccncc5)c4)c3)nc2c1.O=C(O)C(F)(F)F
CC(C)[C@H](NC(=O)c1ccc(O)c(-c2ccc(Cl)c(Cl)c2)c1)C(=O)NC1CCCCCC1
COc1ccc2nccc([C@@H](O)CN3CCC(NC(=O)Cc4cccc5c(Br)cccc45)CC3)c2c1
Cc1cc(O)nc(NC#N)n1

Inhibition, 81%:
CCc1c(CCNCCc2cccc(CCNCCc3ccc(OC)c(OC)c3CC)c2)ccc(OC)c1OC.Cl

Inhibition, 87%:
O=C(Nc1ccc(OC2CCN(Cc3ccccc3)CC2)c(Cl)c1)c1ccsc1.O=C(O)C(F)(F)F

Inhibition, 83%:
CC(C)Cn1c(Sc2ccc(C#N)c([N+](=O)[O-])c2)nnc1-c1ccccc1

Inhibition, 91%:
Cc1ccc(NC(=O)c2ccc(CN3CCCN(CCC(C)C)CC3)cc2)cc1F.O=C(O)C(F)(F)F

Inhibition, 97%:
O=C(NCc1ccco1)c1ccc(S(=O)(=O)c2ccc(Cl)cc2)cc1
COc1ccc(NC(=O)NC2CCN(CCCOc3cc(C)nc4ccccc34)CC2)cc1OC
O=C(O)C(F)(F)F.Oc1ccc(CN2CCC(NCc3cccc4ccccc34)CC2)cc1
Cc1cc(N2CCOCC2)nc2ccc(NC(=O)c3cccc([N+](=O)[O-])c3)cc12
O=C(N[C@H]1CCN(Cc2ccc(OCCCN3CCCCC3)cc2)C1)c1ccc2ccccc2c1
CN(CCO)Cc1cccc(-c2ccc(NC(=O)c3cccc(C#N)c3)cc2)c1.O=C(O)C(F)(F)F
CN1CCN(CCCN(Cc2cccc(-c3ccc(CNC4CCCC4)cc3)c2)C(=O)CCC2CCCC2)CC1.O=C(O)C(F)(F)F
C=CCn1c(Sc2ccc(C#N)c([N+](=O)[O-])c2)nnc1-c1ccc(Cl)cc1

Inhibition, 92%:
CCn1c(-c2nonc2N)nc2c(-c3cccc(NC(=O)Nc4cccc(C#N)c4)c3)ncc(OCCCN)c21.O=C(O)C(F)(F)F

Inhibition, 93%:
CCCc1cc(Cc2cnc(N)nc2N)cc(CCC)c1OCCCCC(=O)OCC

Inhibition, 98%:
Cc1c(Cc2ccccc2)c(=O)oc2c(C)c3c(cc12)CN(CC(C)c1ccccc1)CO3 (stereo unspecified)
COc1ccc2nccc([C@@H](O)CN3CCC(NCC(O)Cc4ccccc4)CC3)c2c1.O=C(O)C(=O)O (stereo partly specified)

Inhibition, 95%:
Cc1cc(C(=O)Nc2ccc3c(c2)CCN3C2CCN(Cc3cccc(F)c3F)C2)no1 (stereo unspecified)
COc1ccc(-c2cncc(-c3ccc(OC)c(OC)c3)n2)cc1OC.Cl
